Pf Dd2 growth: Plasmodium falciparum Dd2 growth inhibition | Potency, µM (top dose mostly 28.9 µM), for inactives: at the highest dose activity, negative = inhibition, most hits filed as inhibitors | 120,000 tested, 4.3% active | P. falciparum Dd2 growth, SYBR Green, 72 h; active = well fitted inhibition curve with a large enough effect;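 note: plate controls were DMSO vehicle for no effect and reference drug for full effect; nearly all actives have a fitted effect of over 65% in size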
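Readout: SYBR Green fluorescence, 485 nm excitation, 535 nm emission, after ~16 h lysis at 37C. Before that, Dd2-infected red cells (2.5% hematocrit) grew 72 h with compound, 29 uM top final concentration.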
* hit, by the source's call; i = inactive; ! = not active in a repeat; [ ] = another dose, or the depositor's remark. This is one part of a sample in which hits are shown more often than they occur. Potency is the fitted concentration of half-maximal effect.

SMILES	Pf Dd2 growth
Cc1cc(C(=O)N2CCC3(CC2)CC(O)CCO3)c(C)o1 (stereo not drawn)	-1%
CC(C)(C)C(=O)Nc1nc2c(s1)C[C@@H]1[C@](C)(CO)[C@H](O)CC[C@@]1(C)[C@@H]2CC(=O)O	-10%[44.1 µM]
Cc1cn2nc(C(=O)NCc3cccc(Cl)c3)cc2c(=O)[nH]1	8%
O=C(c1ccc2ncccc2c1)N1CCC2(CC1)Nc1ccccc1NC2=O	8%
Cc1cnc(C(=O)N[C@@H]2CCC[C@@H]2C(=O)NCc2cc(F)cc(F)c2)cn1	13%
Cn1c(CNC(=O)CCc2ccnc(N3CCCC3)c2)nc2ccccc21	-16%
O=C(NCCCc1ccccc1)C1CCN(C(=O)c2ncn3c2COC(c2ccc(F)cc2)C3)CC1 (stereo not drawn)	-21%
COc1ccc(CC(=O)NC2CCN(c3cc(-c4ccc(Cl)cc4)[nH]n3)C2)cc1OC (stereo not drawn)	7.9µM*
CC(=O)c1ccc(NC(=O)c2cc(S(=O)(=O)N3CCCCCC3)cn2C)cc1	8%
CCNC(=O)N1CCCC1c1noc(CCC(=O)NC(CC)CC)n1 (stereo not drawn)	i
O=C(COc1ccc(F)cc1)N1CCCC(n2cc(-c3nc(C4CC4)no3)nn2)C1 (stereo not drawn)	-12%
COc1ccc(CN2C(=O)[C@@H]3C[C@@H](CN3C3CCN(C)CC3)Oc3ccccc32)cc1	10µM*
N#Cc1ccc(C(=O)Nc2cccc(-c3nnc4n3CCCC4)c2)cc1	1.3µM*
Cc1nc(NCC2(c3ccccc3)CCOCC2)cc(C2CC(O)C2)n1 (stereo not drawn)	-27%
COc1ccc(C(=O)N2CCC3(CC2)C(=O)Nc2ccccc23)cc1	52%
Cc1ccc(Cn2ccnc2SCC(=O)NCc2ccccc2)cc1	i
CCCCN(C)S(=O)(=O)c1ccc(C(=O)Nc2sc3c(c2C(=O)OCC)CCN(C(C)C)C3)cc1	6.3µM*
CC(C)(Oc1nn(CCN2CCOCC2)c2ccccc12)C(=O)NCc1ccncc1	i
CC1=C(C(=O)Nc2ccc(C)cc2)C(c2ccc(Cl)cc2)n2nnnc2N1 (stereo not drawn)	-27%
CNC(=O)c1ccc(Cn2cc(-c3nccn3C)nn2)o1	3%
C=CCCC(CN1CCCC1)Oc1ccc(C(=O)NCC)cn1 (stereo not drawn)	3.2µM*
Cc1ccc(Cl)cc1Nc1nn2c(=O)c3ccc(C(=O)NC4CCC(C)CC4)cc3nc2s1 (stereo not drawn)	-9%
COCCNC(=O)c1ccc2c(c1)N(C)C(CC(=O)NCC(C)(C)C)CO2 (stereo not drawn)	-9%
CN1C(=O)C2(c3ccccc31)N(c1ccc(Br)cc1)C(=O)CS2(=O)=O (stereo not drawn)	-18%
CN1CCN(c2cc(=O)c3ccnc(N4CCN(c5ccccn5)CC4)c3o2)CC1	-14%[44.1 µM]
SMILES	Pf Dd2 growth
CNC(=O)[C@@H]1C[C@H](Oc2ccccc2)CN1S(=O)(=O)N(C)C	10%
OCc1ccnc(-c2ccc(-c3ccn[nH]3)cc2)c1	-3%
O=C(CN1CCCC1=O)N[C@H]1CN(Cc2ccccc2F)C[C@@H]1C1CC1	-2%
O=C(c1cnccn1)N1CC(F)(F)C[C@H]1c1nc(C2CC2)no1	30%
COCCCNC(=O)c1ccc(CN2C(=O)NC3(CCS(=O)(=O)CC3)C2=O)cc1	-2%
O=C(c1ccc(F)c(F)c1)N1CC(c2nnc(-c3ccncc3)o2)C2(CCOCC2)C1 (stereo not drawn)	8%
O=C(NC[C@H]1Cn2c(-c3ccc(F)cc3)cnc2CO1)c1ccc(Cl)cc1	i
O=C(CC1CCN(C(=O)Nc2c(F)cccc2F)C1)NCc1ccccc1 (stereo not drawn)	-6%
O=C(O)CCc1cc2n(n1)CCN(C(=O)Cc1ccncc1)C2	1%
O=C(c1ccccc1)N1C[C@@H](CO)[C@H](c2nc(-c3cccnc3)no2)C1	-35%
CCOC(=O)c1c(C)[nH]c(C)c1S(=O)(=O)N1CCCC(C(=O)N2CCN(c3cc(C)ccc3C)CC2)C1 (stereo not drawn)	1.3µM*
CCOc1ccc(S(=O)(=O)N2CCN(C3(CC)CCN(S(C)(=O)=O)C3)CC2)cc1 (stereo not drawn)	i
COc1ccc(-c2cc(-c3ccc(F)cc3OC)cn3cncc23)cc1	6.3µM*
O=C(Cc1c[nH]c2ccccc12)N1CC(c2nnc(-c3ccncc3)o2)C2(CCOCC2)C1 (stereo not drawn)	i
COCCNC(=O)[C@H]1CN2CCC1C[C@@H]2Cn1cc(CCO)nn1 (stereo partly drawn)	19%[44.1 µM]
Cc1nc(C(=O)N2CCOc3c(O)cc(-c4cccc(Cl)c4)cc3C2)cs1	i
O=C1c2c(nc(COc3ccccc3)n2Cc2ccccc2)NCCN1CCOc1ccccc1	i
CN(C)Cc1nnc(C2CC(NC(=O)Cc3noc4ccccc34)C2)n1C (stereo not drawn)	-7%
COCCN1C(=O)c2ccccc2C(C(=O)NC2CCCC2)C12CCCCC2 (stereo not drawn)	12%
CCc1cccc(NC(=O)Cn2nc3n(c2=O)CCCCC3)c1	9%
O=C(C1CCC1)N1CCC2(CC1)CC(N(Cc1ccc(F)cc1)C1CC1)CCO2 (stereo not drawn)	i
COc1ccc(C(CNC(=O)c2oc3ccccc3c2C)N2CCCCC2)cc1 (stereo not drawn)	24%
CCOc1ccccc1NC(=O)Cn1c(=O)ccc2cc(S(=O)(=O)N3CCC(C)CC3)ccc21	13µM*
COC[C@H]1C[C@@H](NC(=O)c2ccccc2)[C@H](O)[C@@H]1O	18%[44.1 µM]
COc1cccc(CC(=O)N2CCC3(CC2)CC(N(Cc2ccccc2)C2CC2)CCO3)c1 (stereo not drawn)	-17%
SMILES	Pf Dd2 growth
O=C(CCC(=O)n1ncc2c(Cl)cccc21)N1CCC(Cc2nc(C3CCOCC3)no2)CC1	i
CCc1ccccc1S(=O)(=O)Nc1cccn2nc(C(C)C)nc12	8.9µM*
FC(F)(F)c1ccc(O[C@H]2COCCN(Cc3cccnc3)C2)nc1	-5%[44.1 µM]
O=C(N[C@@H]1CCN(C(=O)CCc2cccc(Cl)c2)C[C@H]1O)c1cnccn1	-21%
O=C(CCc1ccccc1)N1CCc2c([nH]c3ccccc23)C1c1ccc(F)cc1 (stereo not drawn)	11µM*
CC(C)N1CCN(C(=O)CCC[C@@H]2[C@H]3CCCN4CCC[C@@H](CN2Cc2ccccc2)[C@@H]34)CC1	4µM*
O=C(CCc1ccccc1Cl)N1CCn2nc(Cc3ccccc3)cc2C1	-20%
CCOC(=O)C1CCCCN1C(=O)c1c(C)oc2c1CN(Cc1cccc(F)c1)CC2 (stereo not drawn)	6.3µM*
COc1ccc(NC(=O)c2cc(S(=O)(=O)N3CCCC3)ccc2OC)cc1	7%
CCC1Oc2ccc(NC(=O)Cc3ccc(F)cc3)cc2CN(Cc2ccccc2F)C1=O (stereo not drawn)	-22%
CCN(CC)C(=O)CCc1c(C)nn(-c2ccc(F)cc2)c1Oc1ccccc1F	i
O=C(C1CC1)N1CCC2(C1)C(=O)N(CCc1ccccc1)c1ccccc12 (stereo not drawn)	6.3µM*!
O=C(CC1N=C2c3ccccc3N=C(SCc3ccc(Cl)cc3)N2C1=O)NCc1cccs1 (stereo not drawn)	92%
CC(=O)Nc1ccc(CN2CCc3nc(C4CC4)nc(-c4ccc(O)cc4)c3CC2)cc1	i
CCN1CCN(C(c2ccccc2F)c2c(O)cc(C)n(CCOC)c2=O)CC1 (stereo not drawn)	i
CCN1CCN(C(=O)c2coc(COc3ccc4c(c3)OCO4)n2)CC1(C)C	1%
CN(C)C(=O)c1ccc2c(c1)n(Cc1ccc(F)cc1)c(=O)c1ccnn12	10µM*
CC1CCN(Cc2nnnn2CCCC(=O)N2CCN3CCCC3C2)CC1 (stereo not drawn)	-7%
Cc1ccc(CNC(=O)N2CCCC(c3nc(C(C)C)no3)CCNC(=O)CC2)cc1 (stereo not drawn)	18%
Cc1ccc(C)c(N(C)C(=O)C2CCN(c3ncnc4c3nc3n4CCCCC3)CC2)c1	8.9µM*
